Assay results taken from article PMC7862700, “An all-to-all approach to the identification of sequence-specific readers for epigenetic DNA modifications on cytosine”.

How the values were obtained:
Test in all cases: DAPPL (digital affinity profiling via proximity ligation, sequencing); 10 mM Tris-HCl pH 7.5, 50 mM NaCl, 1 mM DTT, 4% glycerol, room temperature, 30 min; GST-TFs on glutathione beads, 16-mer random dsDNA library, 0.1% formaldehyde crosslink after washing; high values mean tight binding
Conditions in all cases: protein: recombinant; tags: N-terminal GST; dsDNA, one strand shown
FLI1 = biological target: T1, FLI1 (Homo sapiens, UniProt Q01543 1-452)
T1 sequence: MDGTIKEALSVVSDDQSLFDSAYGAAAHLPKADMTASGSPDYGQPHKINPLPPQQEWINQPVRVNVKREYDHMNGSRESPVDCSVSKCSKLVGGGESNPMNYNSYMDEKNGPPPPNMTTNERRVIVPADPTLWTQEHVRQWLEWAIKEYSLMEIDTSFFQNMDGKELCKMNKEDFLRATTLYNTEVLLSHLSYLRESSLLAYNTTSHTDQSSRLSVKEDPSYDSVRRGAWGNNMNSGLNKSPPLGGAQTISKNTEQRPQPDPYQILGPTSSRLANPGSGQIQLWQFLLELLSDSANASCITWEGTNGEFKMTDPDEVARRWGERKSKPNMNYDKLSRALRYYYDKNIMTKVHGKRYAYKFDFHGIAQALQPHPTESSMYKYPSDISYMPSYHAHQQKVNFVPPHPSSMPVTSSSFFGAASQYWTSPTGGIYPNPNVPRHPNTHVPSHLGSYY
Procedure, shortened: (§1)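 Sequencing on an Illumina NextSeq500 followed washing, crosslinking with 0.1% formaldehyde, proximity ligation (BsaI/T4 ligase, 1 h, 37 °C) and PCR amplification of pools that had been incubated for 30 min at room temperature with 200 nmole of a random double-stranded 16-mer DNA library in Tris/NaCl/DTT/glycerol buffer. Each pool held DNA-barcoded human transcription factors, expressed in yeast as GST fusions and captured on glutathione beads, plus a tag-only sample. Binding signal is a hexamer's read frequency for a factor divided by its frequency in the tag-only sample.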

ELK1 = biological target: T2, ELK1 (Homo sapiens, UniProt P19419 1-428)
T2 sequence: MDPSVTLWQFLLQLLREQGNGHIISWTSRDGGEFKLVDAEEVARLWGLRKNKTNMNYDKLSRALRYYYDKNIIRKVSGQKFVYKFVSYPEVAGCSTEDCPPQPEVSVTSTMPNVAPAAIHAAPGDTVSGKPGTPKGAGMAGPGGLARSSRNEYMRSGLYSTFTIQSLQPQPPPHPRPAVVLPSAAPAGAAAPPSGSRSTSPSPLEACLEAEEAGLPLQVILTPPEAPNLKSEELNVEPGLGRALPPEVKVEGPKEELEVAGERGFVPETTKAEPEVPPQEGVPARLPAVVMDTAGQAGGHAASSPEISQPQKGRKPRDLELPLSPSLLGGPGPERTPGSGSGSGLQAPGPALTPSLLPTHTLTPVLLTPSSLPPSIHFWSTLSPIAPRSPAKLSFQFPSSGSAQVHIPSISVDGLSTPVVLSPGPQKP
Procedure, shortened: as §1

GABPA = biological target: T3, GABPA (Homo sapiens, UniProt Q06546 1-454)
T3 sequence: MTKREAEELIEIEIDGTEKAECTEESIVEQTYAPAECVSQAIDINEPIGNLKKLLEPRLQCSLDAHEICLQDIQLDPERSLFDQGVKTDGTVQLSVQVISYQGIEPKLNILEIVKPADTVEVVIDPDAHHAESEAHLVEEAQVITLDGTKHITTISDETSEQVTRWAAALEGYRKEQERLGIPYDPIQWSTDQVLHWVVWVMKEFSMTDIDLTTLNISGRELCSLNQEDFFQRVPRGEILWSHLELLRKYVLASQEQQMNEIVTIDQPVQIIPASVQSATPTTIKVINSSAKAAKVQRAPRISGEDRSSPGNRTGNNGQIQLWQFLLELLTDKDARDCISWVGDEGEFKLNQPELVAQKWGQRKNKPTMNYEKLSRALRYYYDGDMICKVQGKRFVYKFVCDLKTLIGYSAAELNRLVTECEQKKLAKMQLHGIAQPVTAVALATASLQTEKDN
Procedure, shortened: as §1

ERG = biological target: T4, ERG (Homo sapiens, UniProt P11308 1-479)
T4 sequence: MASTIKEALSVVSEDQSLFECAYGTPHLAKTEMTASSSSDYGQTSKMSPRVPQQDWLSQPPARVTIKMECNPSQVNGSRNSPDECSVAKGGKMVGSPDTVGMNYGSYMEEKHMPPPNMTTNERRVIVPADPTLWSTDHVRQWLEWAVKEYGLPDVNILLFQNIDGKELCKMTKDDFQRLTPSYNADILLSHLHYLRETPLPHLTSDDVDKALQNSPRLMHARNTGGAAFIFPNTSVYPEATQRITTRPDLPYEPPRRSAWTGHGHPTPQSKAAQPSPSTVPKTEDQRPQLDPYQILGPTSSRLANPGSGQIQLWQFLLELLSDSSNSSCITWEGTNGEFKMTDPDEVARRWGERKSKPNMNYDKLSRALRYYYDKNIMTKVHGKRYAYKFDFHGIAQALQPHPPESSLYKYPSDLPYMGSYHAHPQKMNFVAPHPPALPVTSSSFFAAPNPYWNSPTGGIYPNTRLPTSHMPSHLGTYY
Procedure, shortened: as §1

ELF1 = ELF1 (Homo sapiens, UniProt P32519 1-619)
Procedure, shortened: as §1

EHF = biological target: T5, EHF (Homo sapiens, UniProt Q9NZC4 1-300)
T5 sequence: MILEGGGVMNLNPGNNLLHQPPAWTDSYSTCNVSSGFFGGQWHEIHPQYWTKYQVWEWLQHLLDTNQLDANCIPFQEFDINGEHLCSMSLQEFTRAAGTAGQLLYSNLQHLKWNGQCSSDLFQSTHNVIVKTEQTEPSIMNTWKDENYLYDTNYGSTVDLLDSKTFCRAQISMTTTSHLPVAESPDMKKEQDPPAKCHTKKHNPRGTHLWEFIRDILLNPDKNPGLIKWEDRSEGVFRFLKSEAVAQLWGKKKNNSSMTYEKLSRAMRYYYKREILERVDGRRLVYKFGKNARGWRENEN
Procedure, shortened: as §1

SPI1 = SPI1 (Homo sapiens, UniProt P17947 1-270)
Procedure, shortened: as §1

SPIB = SPIB (Homo sapiens, UniProt Q01892 1-262)
Procedure, shortened: as §1

ELK3 = biological target: T6, ELK3 (Homo sapiens, UniProt P41970 1-407)
T6 sequence: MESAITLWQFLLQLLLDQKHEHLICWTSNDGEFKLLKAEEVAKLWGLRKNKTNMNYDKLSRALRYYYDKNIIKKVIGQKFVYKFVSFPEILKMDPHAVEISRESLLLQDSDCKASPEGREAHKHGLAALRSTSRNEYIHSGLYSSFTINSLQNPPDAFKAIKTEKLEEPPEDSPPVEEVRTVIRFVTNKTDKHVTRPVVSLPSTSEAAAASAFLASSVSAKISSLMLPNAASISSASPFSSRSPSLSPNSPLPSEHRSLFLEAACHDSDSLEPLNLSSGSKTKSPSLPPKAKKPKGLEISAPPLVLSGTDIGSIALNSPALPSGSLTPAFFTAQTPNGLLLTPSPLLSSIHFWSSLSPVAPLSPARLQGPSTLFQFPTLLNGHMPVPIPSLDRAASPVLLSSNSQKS
Procedure, shortened: as §1

FEV = biological target: T7, FEV (Homo sapiens, UniProt Q99581 1-238)
T7 sequence: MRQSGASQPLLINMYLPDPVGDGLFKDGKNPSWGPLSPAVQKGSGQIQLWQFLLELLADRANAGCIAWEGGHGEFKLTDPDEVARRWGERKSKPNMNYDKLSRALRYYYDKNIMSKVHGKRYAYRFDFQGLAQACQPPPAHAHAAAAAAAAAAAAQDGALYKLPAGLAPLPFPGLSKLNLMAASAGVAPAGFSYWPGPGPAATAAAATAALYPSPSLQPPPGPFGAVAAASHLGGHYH
Procedure, shortened: as §1

ETV5 = ETV5 (Homo sapiens, UniProt P41161 1-510)
Procedure, shortened: as §1

SPIC = biological target: T8, SPIC (Homo sapiens, UniProt Q8N5J4 1-248)
T8 sequence: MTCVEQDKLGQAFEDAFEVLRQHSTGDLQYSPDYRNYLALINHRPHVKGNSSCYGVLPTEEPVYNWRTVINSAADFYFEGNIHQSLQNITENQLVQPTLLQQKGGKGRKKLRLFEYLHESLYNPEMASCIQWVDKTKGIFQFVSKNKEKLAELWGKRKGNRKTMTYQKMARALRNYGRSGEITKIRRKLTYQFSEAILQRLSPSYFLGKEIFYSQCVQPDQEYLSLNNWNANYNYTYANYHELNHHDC
Procedure, shortened: as §1

ELF4 = ELF4 (Homo sapiens, UniProt Q99607 1-663)
Procedure, shortened: as §1

ELK4 = biological target: T9, ELK4 (Homo sapiens, UniProt P28324-2 1-405)
T9 sequence: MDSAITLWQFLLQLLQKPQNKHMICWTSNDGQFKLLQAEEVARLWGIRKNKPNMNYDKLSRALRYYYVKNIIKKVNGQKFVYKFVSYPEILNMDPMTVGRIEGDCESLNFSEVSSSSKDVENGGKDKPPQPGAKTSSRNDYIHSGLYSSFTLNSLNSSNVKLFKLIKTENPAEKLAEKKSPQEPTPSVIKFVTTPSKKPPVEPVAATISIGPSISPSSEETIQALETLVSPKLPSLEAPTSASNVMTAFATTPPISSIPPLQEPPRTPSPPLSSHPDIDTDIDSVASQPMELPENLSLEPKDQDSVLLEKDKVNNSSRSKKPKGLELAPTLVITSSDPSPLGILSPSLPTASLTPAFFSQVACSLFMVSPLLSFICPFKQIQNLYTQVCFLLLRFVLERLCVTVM
Procedure, shortened: as §1

ETV2 = biological target: T10, ETV2 (Homo sapiens, UniProt O00321 1-342)
T10 sequence: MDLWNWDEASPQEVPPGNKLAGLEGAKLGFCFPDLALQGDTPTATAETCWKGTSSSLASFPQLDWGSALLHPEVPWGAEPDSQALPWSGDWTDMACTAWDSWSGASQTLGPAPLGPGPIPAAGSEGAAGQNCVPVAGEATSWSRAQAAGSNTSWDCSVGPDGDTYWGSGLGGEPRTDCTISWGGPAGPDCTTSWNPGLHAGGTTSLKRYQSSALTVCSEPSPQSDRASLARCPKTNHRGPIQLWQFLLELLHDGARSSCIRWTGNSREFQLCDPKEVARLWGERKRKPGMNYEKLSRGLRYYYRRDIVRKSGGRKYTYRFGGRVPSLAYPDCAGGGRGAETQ
Procedure, shortened: as §1

ELF3 = biological target: T11, ELF3 (Homo sapiens, UniProt P78545 1-371)
T11 sequence: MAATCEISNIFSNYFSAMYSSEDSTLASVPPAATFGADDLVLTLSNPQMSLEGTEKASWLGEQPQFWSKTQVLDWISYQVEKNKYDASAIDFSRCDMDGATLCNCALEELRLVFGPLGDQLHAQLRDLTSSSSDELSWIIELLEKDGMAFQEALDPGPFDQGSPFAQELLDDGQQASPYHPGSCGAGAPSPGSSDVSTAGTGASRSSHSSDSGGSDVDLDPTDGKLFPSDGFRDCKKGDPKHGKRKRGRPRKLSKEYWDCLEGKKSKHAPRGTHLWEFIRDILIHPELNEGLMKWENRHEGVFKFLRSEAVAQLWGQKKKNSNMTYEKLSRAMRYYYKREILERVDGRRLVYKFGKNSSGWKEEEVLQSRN
Procedure, shortened: as §1

ETV1 = ETV1 (Homo sapiens, UniProt P50549 1-477)
Procedure, shortened: as §1

Chain of ETV1 (P50549 whole entry): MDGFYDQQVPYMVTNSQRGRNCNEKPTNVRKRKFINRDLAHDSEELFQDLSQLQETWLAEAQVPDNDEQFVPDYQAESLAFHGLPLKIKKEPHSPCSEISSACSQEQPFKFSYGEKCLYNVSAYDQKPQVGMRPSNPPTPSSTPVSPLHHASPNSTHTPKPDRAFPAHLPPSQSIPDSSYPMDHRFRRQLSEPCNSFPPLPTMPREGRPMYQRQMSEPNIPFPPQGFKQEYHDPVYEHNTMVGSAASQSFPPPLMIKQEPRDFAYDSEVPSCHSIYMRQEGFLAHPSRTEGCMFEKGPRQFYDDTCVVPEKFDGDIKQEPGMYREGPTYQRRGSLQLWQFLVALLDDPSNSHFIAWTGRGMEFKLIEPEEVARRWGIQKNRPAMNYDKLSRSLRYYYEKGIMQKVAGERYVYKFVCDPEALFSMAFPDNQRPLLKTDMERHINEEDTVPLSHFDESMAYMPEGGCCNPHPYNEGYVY
Chain of SPIB (Q01892 whole entry): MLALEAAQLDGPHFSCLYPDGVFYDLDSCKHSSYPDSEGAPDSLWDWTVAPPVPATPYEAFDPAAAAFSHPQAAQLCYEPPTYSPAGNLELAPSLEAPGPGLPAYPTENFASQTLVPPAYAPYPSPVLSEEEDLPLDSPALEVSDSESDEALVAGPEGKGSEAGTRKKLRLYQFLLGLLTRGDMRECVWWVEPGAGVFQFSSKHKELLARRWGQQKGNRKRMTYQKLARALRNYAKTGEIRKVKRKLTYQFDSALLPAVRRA
Chain of ELF1 (P32519 whole entry): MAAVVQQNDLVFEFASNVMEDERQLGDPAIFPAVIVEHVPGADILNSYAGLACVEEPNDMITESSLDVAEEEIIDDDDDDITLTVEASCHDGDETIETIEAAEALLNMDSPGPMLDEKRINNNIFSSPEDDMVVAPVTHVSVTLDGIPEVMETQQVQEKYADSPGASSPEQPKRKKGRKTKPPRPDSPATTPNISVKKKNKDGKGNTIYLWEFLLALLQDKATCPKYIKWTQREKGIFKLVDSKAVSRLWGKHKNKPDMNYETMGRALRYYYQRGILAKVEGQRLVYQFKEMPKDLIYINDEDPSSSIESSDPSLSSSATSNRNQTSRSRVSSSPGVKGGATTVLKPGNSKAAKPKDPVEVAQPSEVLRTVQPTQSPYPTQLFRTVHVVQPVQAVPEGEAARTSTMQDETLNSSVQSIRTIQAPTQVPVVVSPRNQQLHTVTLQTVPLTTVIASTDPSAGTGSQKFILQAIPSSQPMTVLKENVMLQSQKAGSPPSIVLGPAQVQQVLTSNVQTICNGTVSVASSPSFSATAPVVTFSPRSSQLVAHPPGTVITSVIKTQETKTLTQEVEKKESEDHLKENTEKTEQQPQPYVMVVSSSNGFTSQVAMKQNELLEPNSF
Chain of ELF4 (Q99607 whole entry): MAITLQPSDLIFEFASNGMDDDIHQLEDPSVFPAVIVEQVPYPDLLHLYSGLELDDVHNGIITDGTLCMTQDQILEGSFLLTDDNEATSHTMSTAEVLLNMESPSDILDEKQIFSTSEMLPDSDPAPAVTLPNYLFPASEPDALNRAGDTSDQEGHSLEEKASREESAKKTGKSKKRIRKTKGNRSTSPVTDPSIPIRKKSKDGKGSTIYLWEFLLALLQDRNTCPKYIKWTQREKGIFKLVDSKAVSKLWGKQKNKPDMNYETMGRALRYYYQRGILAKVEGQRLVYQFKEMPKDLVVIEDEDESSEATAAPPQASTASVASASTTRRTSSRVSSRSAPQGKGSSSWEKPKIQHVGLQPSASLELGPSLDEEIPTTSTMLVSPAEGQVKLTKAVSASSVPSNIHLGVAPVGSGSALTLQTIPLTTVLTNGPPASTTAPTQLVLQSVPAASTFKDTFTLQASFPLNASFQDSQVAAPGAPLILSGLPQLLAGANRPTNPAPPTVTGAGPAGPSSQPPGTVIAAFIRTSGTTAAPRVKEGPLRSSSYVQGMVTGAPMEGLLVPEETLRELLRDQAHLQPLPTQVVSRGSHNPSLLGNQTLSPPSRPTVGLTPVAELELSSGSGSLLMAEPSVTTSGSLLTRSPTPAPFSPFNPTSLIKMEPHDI
Chain of ETV5 (P41161 whole entry): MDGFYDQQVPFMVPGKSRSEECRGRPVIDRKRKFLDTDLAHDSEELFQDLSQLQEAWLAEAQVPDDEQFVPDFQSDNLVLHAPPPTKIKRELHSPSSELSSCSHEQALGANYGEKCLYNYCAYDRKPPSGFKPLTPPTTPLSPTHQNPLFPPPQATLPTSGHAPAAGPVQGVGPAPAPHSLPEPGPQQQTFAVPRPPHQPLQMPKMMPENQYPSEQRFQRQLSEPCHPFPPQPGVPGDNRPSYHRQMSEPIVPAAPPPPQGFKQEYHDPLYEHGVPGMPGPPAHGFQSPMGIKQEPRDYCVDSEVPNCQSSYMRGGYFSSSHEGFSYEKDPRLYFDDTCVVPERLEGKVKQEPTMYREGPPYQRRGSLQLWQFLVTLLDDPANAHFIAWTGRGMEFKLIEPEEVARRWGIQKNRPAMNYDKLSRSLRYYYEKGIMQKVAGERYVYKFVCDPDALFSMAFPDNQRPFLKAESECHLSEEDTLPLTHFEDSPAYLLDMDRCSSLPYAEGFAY

| Sequence | binding signal (FLI1) | binding signal (ELK1) | binding signal (GABPA) | binding signal (ERG) | binding signal (ELF1) | binding signal (EHF) | binding signal (SPI1) | binding signal (SPIB) | binding signal (ELK3) | binding signal (FEV) | binding signal (ETV5) | binding signal (SPIC) | binding signal (ELF4) | binding signal (ELK4) | binding signal (ETV2) | binding signal (ELF3) | binding signal (ETV1) |
| --- | --- | --- | --- | --- | --- | --- | --- | --- | --- | --- | --- | --- | --- | --- | --- | --- | --- |
| CTGACG | 1.19 fold enrichment (6-mer frequency, TF over GST control) | 1.09 fold enrichment (6-mer frequency, TF over GST control) | 1.23 fold enrichment (6-mer frequency, TF over GST control) | 1.06 fold enrichment (6-mer frequency, TF over GST control) | 1.16 fold enrichment (6-mer frequency, TF over GST control) | 1.01 fold enrichment (6-mer frequency, TF over GST control) | 1.06 fold enrichment (6-mer frequency, TF over GST control) | 1.13 fold enrichment (6-mer frequency, TF over GST control) | 1.03 fold enrichment (6-mer frequency, TF over GST control) | 1.11 fold enrichment (6-mer frequency, TF over GST control) | 1.2 fold enrichment (6-mer frequency, TF over GST control) | 1.13 fold enrichment (6-mer frequency, TF over GST control) | 1.06 fold enrichment (6-mer frequency, TF over GST control) | 1.11 fold enrichment (6-mer frequency, TF over GST control) | 1.35 fold enrichment (6-mer frequency, TF over GST control) | 1.05 fold enrichment (6-mer frequency, TF over GST control) | 1.09 fold enrichment (6-mer frequency, TF over GST control) |
| GAAACG | 1.17 fold enrichment (6-mer frequency, TF over GST control) | 1.26 fold enrichment (6-mer frequency, TF over GST control) | 1.2 fold enrichment (6-mer frequency, TF over GST control) | 1.38 fold enrichment (6-mer frequency, TF over GST control) | 1.18 fold enrichment (6-mer frequency, TF over GST control) | 1.19 fold enrichment (6-mer frequency, TF over GST control) | 1.17 fold enrichment (6-mer frequency, TF over GST control) | 1.25 fold enrichment (6-mer frequency, TF over GST control) | 1.27 fold enrichment (6-mer frequency, TF over GST control) | 1.36 fold enrichment (6-mer frequency, TF over GST control) | 1.21 fold enrichment (6-mer frequency, TF over GST control) | 1.19 fold enrichment (6-mer frequency, TF over GST control) | 1.14 fold enrichment (6-mer frequency, TF over GST control) | 1.05 fold enrichment (6-mer frequency, TF over GST control) | 1.28 fold enrichment (6-mer frequency, TF over GST control) | 1.27 fold enrichment (6-mer frequency, TF over GST control) | 1.29 fold enrichment (6-mer frequency, TF over GST control) |
